Assay outcomes: PubChem BioAssay, several laboratories
CF NFkB block – cystic fibrosis NF-kB activation inhibition. AID 588850. inhibition, % at 5 µM. KKLEB NF-kB-GFP reporter, PAF-induced, GFP fluorescence overnight. 360,000 compounds, 0.86% hits;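 active = at least 50% inhibition at 5 µM, scaled per plate between neutral and stimulator controls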;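 also: PAF is a Pseudomonas aeruginosa culture filtrate used as stimulus; plate controls were PAF-stimulated DMSO wells for no effect and unstimulated DMSO wells for full effect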
TRPM1 prom inh – inhibitors of MITF-driven TRPM1 promoter in melanoma cells. SK-MEL-5 TRPM1 promoter luciferase, 24 h. inhibition, % at 12.5 µM. 330,000 compounds, 0.83% hits. AID 488899;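 active = mean inhibition across replicates of 60% or more, whatever share of single replicates reaches that level; inconclusive = some that reach 60%, reason not given; inactive = mean inhibition across replicates below 60%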
KKLEB tox – counter-screen for CF NF-kB inhibitors: cytotoxicity | KKLEB CF airway cells viability, ATPlite luminescence, overnight; hits give low values; cells stimulated with P. aeruginosa culture filtrate | activity change (cytotoxicity), % at 5 µM | 360,000 compounds, 0.36% hits | AID 602141;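 active = corrected activity change at or below -50% at 5 µM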
HIF-2a inh – blocks HIF-2a reporter activity | 786-0 RCC cells HIF-2a reporter, luciferase luminescence, overnight | inhibition, % at 18.8 µM | 360,000 compounds, 0.72% hits | AID 624352;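 active = inhibition of the luminescence signal of 40% or more relative to plate controls, in a single-dose primary screen at 18.75 µM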
ABHD5 PLIN5 PPI – blocks binding of human ABHD5 to perilipin-5. Q00G26+Q8WTS1. Split G. princeps luciferase complementation, luminescence, 4 h. inhibition, % at 4 µM. 360,000 compounds, 0.78% hits;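 active = inhibition above the mean inhibition across every tested compound plus 3 SD, cut at about 22% in these data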;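 also: 0% = DMSO only wells and the 100% control is not disclosed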
Target sequence (Q00G26 whole entry, looked up): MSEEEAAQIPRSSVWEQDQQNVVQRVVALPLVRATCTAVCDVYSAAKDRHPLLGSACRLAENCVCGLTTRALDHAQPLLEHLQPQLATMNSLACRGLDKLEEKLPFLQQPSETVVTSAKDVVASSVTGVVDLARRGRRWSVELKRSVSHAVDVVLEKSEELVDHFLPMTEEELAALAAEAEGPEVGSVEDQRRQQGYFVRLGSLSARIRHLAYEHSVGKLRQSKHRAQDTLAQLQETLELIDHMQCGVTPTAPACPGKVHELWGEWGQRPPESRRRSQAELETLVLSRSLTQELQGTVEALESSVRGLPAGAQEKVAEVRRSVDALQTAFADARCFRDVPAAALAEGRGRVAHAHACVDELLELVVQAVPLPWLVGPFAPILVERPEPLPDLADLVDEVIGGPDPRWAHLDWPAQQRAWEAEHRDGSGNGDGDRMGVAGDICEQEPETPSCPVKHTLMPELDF
Target sequence (Q8WTS1 whole entry, looked up): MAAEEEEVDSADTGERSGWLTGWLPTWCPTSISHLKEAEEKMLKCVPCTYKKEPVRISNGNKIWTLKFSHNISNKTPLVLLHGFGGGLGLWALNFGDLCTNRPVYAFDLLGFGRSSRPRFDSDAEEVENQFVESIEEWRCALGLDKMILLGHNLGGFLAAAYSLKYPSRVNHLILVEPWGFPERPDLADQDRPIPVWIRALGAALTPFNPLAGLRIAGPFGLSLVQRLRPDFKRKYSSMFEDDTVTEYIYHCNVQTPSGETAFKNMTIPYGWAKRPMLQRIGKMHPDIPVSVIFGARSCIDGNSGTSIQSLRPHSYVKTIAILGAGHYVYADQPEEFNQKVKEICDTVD
Peg3 promoter – reduces Peg3 promoter-driven luciferase expression in HeLa; inhibition, % at 20 µM; HeLa PEG-Prom luciferase reporter, luminescence, overnight; 360,000 compounds, 1.7% hits; AID 588405;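 active = inhibition of at least 50% at 20 µM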
* = called active by the depositor. Hits are enriched below; roughly 3.1% of the tested compounds scored in any of these assays.

Screening COC(=O)C1=C(C)N(Cc2ccccc2)C(=NCCc2cccnc2)N[C@H]1c1ccc(Br)cc1 returned CF NFkB block 29, TRPM1 prom inh 78*, KKLEB tox -22, HIF-2a inh -12, ABHD5 PLIN5 PPI 15 and Peg3 promoter 94*.
Screening COC(=O)c1sccc1NC(=O)c1cccc(F)c1 returned CF NFkB block -12, TRPM1 prom inh 22, KKLEB tox -3, HIF-2a inh 6, ABHD5 PLIN5 PPI 0 and Peg3 promoter 19.
Screening Cc1ccc(-c2nc3cccnc3o2)cc1NC(=O)COc1ccc(Cl)cc1C returned CF NFkB block 60*, TRPM1 prom inh 6, KKLEB tox -49, HIF-2a inh 9, ABHD5 PLIN5 PPI 2 and Peg3 promoter 35.
C1CCCC(NC2=NCCO2)CCC1 was read as CF NFkB block -5, TRPM1 prom inh -14, KKLEB tox 9, HIF-2a inh 1, ABHD5 PLIN5 PPI 0 and Peg3 promoter -10.
For O=C1CC2(CCN(C(=O)C(=O)c3c[nH]c4ccccc34)CC2)Oc2ccccc21 the results were CF NFkB block 84*, TRPM1 prom inh -4, KKLEB tox -100*, HIF-2a inh 5, ABHD5 PLIN5 PPI 0 and Peg3 promoter -18.
Screening O=[N+]([O-])c1cc2no[n+]([O-])c2cc1N1CCCCC1 returned CF NFkB block -77, TRPM1 prom inh 80*, KKLEB tox 2, HIF-2a inh 9, ABHD5 PLIN5 PPI -12 and Peg3 promoter 99*.
`O=C1c2[nH]nc(-c3ccccc3O)c2C(c2cccc(Cl)c2)N1Cc1ccco1` (centres undefined) gave CF NFkB block 6, TRPM1 prom inh 8, KKLEB tox -1, HIF-2a inh 31, ABHD5 PLIN5 PPI 4 and Peg3 promoter 60*.
`N=C1S/C(=C\c2cn[nH]c2-c2ccc(F)cc2)C(=O)N1c1ccccc1F` gave CF NFkB block 50*, TRPM1 prom inh -64, KKLEB tox 13, HIF-2a inh -222, ABHD5 PLIN5 PPI 0 and Peg3 promoter -233.
Screening NC(=S)NN=Cc1nccc2c(C(F)(F)F)cccc12 returned CF NFkB block 70*, KKLEB tox -38, HIF-2a inh -145, ABHD5 PLIN5 PPI -16 and Peg3 promoter 19.
`COc1ccccc1NC(=O)c1sc2ncn(Cc3ccc(C)cc3)c(=O)c2c1C` gave CF NFkB block 20, TRPM1 prom inh -3, KKLEB tox -22, HIF-2a inh -19, ABHD5 PLIN5 PPI 1 and Peg3 promoter 52*.
For O=C(c1cc(Br)c[nH]1)N1CCSCC1 the results were CF NFkB block -3, TRPM1 prom inh -2, KKLEB tox 5, HIF-2a inh 13, ABHD5 PLIN5 PPI 2 and Peg3 promoter -6.
For CCOC(=O)c1c(NC(C)=O)sc2c1CCN(Cc1ccccc1)C2 the results were CF NFkB block 16, KKLEB tox 7, HIF-2a inh -6, ABHD5 PLIN5 PPI -8 and Peg3 promoter 9.
For COc1ccc(/C=C2/SC(=O)N(CCC(=O)Nc3ccccc3)C2=O)cc1OC the results were CF NFkB block 60*, TRPM1 prom inh 4, KKLEB tox -54*, HIF-2a inh -10, ABHD5 PLIN5 PPI -8 and Peg3 promoter 10.
O=C(COc1ccccc1)N/N=C/c1ccc([N+](=O)[O-])o1 was read as CF NFkB block -27, TRPM1 prom inh 68*, KKLEB tox 6, HIF-2a inh -18, ABHD5 PLIN5 PPI 5 and Peg3 promoter -37.
`COc1cc(N(C(=O)Cc2cccs2)C(C(=O)NC2CCCCC2)c2ccc(C)cc2)ccc1-n1cnnn1` (centres undefined) gave CF NFkB block 67*, TRPM1 prom inh 1, KKLEB tox -56*, HIF-2a inh 17, ABHD5 PLIN5 PPI -1 and Peg3 promoter 3.
For CN1C2CCC1/C(=C\c1ccccc1)C(=O)/C2=C\c1ccccc1 the results were CF NFkB block -70, TRPM1 prom inh 35, KKLEB tox 9, HIF-2a inh 89*, ABHD5 PLIN5 PPI 21 and Peg3 promoter 73*.
For N/C(=N\OC(=O)c1ccc2ccccc2c1)c1ccccn1 the results were CF NFkB block 19, TRPM1 prom inh 36, KKLEB tox -68*, HIF-2a inh 26, ABHD5 PLIN5 PPI -4 and Peg3 promoter 111*.
For CC1CCN(CCCNC(=O)c2cc3c(s2)-c2ccccc2OC3)CC1 the results were CF NFkB block 8, TRPM1 prom inh 45, KKLEB tox -1, HIF-2a inh 8, ABHD5 PLIN5 PPI 17 and Peg3 promoter 62*.
Screening O=C(CCCN1C(=O)/C(=C/c2ccccc2Cl)SC1=S)N1CCOCC1 returned CF NFkB block 3, TRPM1 prom inh 0, KKLEB tox 2, HIF-2a inh 49*, ABHD5 PLIN5 PPI -2 and Peg3 promoter 28.
Screening CCC(=O)N1N=C(c2cccs2)CC1c1ccc(C)cc1 (centres undefined) returned CF NFkB block -6, TRPM1 prom inh -6, KKLEB tox 0, HIF-2a inh -24, ABHD5 PLIN5 PPI 10 and Peg3 promoter -7.
C[C@H](NC(=O)c1cc2cc(Cl)ccc2n1C)C(=O)N[C@@H](C(=O)O)c1ccccc1 was read as CF NFkB block -24, TRPM1 prom inh 3, KKLEB tox -3, HIF-2a inh 10, ABHD5 PLIN5 PPI -3 and Peg3 promoter 7.
`CC(C)CC(CO)N1CCN(C(=O)c2ccccc2)CCC1=O` (centres undefined) gave CF NFkB block -1, TRPM1 prom inh 1, KKLEB tox -6, HIF-2a inh 15, ABHD5 PLIN5 PPI 3 and Peg3 promoter -7.
Screening O=c1oc2c(CN3CCN(CCO)CC3)c(O)ccc2cc1-c1ccccn1 returned CF NFkB block -25, TRPM1 prom inh 6, KKLEB tox 3, HIF-2a inh 7, ABHD5 PLIN5 PPI -1 and Peg3 promoter -1.
Screening COc1ccc(S(=O)(=O)N2CCN(C(=O)c3ccc(NC(C)=O)cc3)CC2)cc1 returned CF NFkB block -1, TRPM1 prom inh -1, KKLEB tox 6, HIF-2a inh 1, ABHD5 PLIN5 PPI 6 and Peg3 promoter -8.
For Cc1ccnc2nc(C(=O)OCC(=O)N(C)C3CCCCC3)nn12 the results were CF NFkB block -7, KKLEB tox -2, HIF-2a inh 8, ABHD5 PLIN5 PPI -1 and Peg3 promoter 6.
CCOC(=O)C1=C(C)NC(C)=C(C(=O)OCC)C1C(=O)OCC(=O)NC1CCCCC1 was read as CF NFkB block 23, TRPM1 prom inh 12, KKLEB tox -2, HIF-2a inh 8, ABHD5 PLIN5 PPI 4 and Peg3 promoter 39.
Screening COCCN1CCCC(CNCc2cn(C)nc2-c2ccc(Oc3ccccc3)cc2)C1 (centres undefined) returned CF NFkB block 6, TRPM1 prom inh 30, KKLEB tox -7, HIF-2a inh 19, ABHD5 PLIN5 PPI 11 and Peg3 promoter 30.
